Experimental data reported in ChEMBL document CHEMBL3988442, “University of Dundee, Small-Polar-MMV Screening Library” (2021).

Molecular target: AMP-activated protein kinase, AMPK (Homo sapiens) (UniProt P54646+O43741+P54619+Q9UGJ0+Q9Y478+Q13131+Q9UGI9)
Assay: AMP-dependent Kinase enzyme assay. An in vitro enzyme assay that detects ADP turnover that is directly proportional to AMPK activity. This uses naive AMPK that is activated during the assay with MK-8722
Assay type: functional
Design: scale not given: direction of the effect not stated beside the values
Conditions: 30 µM

SMILES	Percent Effect [%]
O=C(CC1CCc2ccccc21)NC1(C(=O)O)CCOCC1 (centres undefined)	-0.354
COc1cc(-c2cccc3c2OC(CN)C3)cc(OC)c1OC (centres undefined)	-5.11
CCSCc1cccc(NCc2cccnc2)c1	5.73
CCn1cnnc1CCNC(=O)CCNC(=O)c1ccccc1F	-0.474
NC(=O)c1ccnc(N2CCCC(CO)(Cc3ccc(F)cc3)C2)c1 (centres undefined)	16.1
CCC1COCCN1C(=O)NCc1nccn1CCc1ccccc1 (centres undefined)	-3.33
Cc1cc(C)c(C(=O)N(C)CCN(C)C(=O)c2[nH]c(C)cc2C)[nH]1	-2.87
COc1ccc(NC(=O)c2cnc(C3CCN(C(C)=O)C3)nc2C)cc1 (centres undefined)	-1.66
FC(F)(F)c1cc(C2CCCN(Cc3cccnc3)C2)n[nH]1 (centres undefined)	5.52
COc1cccc(CCC(=O)Nc2ccn(C)n2)c1OC	10.3
Cc1ccc(-c2cc(C(=O)N(C)Cc3noc4c3CCCC4)[nH]n2)s1	-10.3
CNS(=O)(=O)CC(=O)NCc1cc2c(s1)CCCCC2	-1.26
Cc1ccc(CNC(CCO)C2CCCCC2)nc1 (centres undefined)	2.17
CC(C)(C)NC(=O)CNc1ccc(Br)cn1	7.07
Cc1ccnc(C2(C)CCCN2S(=O)(=O)c2ccccc2)n1 (centres undefined)	-5.61
CCc1onc(C)c1C(=O)N1CCN(c2ncc3c(n2)CCOC3)CC1	13
CN(CCOc1ccccc1F)C1CCOC1=O (centres undefined)	-5.42
Cc1nc(C(NS(=O)(=O)N(C)C)c2ccccc2F)no1 (centres undefined)	-2.57
O=C1CN(Cc2cn(CC3CCN(C4CCSCC4)CC3)nn2)CCN1	-3.51
Cc1ccc(C(=O)NC2CCN(S(C)(=O)=O)CC2)c(=O)[nH]1	1.76

SMILES	Percent Effect [%]
Cc1cc(C(=O)NC2CCN(c3nnc(C)c(C)c3C#N)CC2)no1	-21.4
COC(=O)CCN(C)C(=O)c1csc(Cc2ccccc2F)n1	-2.56
CCS(=O)(=O)Nc1ccc2[nH]c(C3CCC3)nc2c1	-4.1
Cc1nc(N(C)C)cc(C2(C)CCCNC2)n1 (centres undefined)	10.2
CC(C)c1nc(C2CCCN2CCN2CCCCC2)no1 (centres undefined)	-7.59
Cc1cccc(NC(=O)N2CCOCC(CN(C)C)C2)c1C (centres undefined)	-2.2
CC(C)(CNc1c(C#N)cnc2ccc(Cl)cc12)C(N)=O	6.25
CC1CN(Cc2cccc(CN)c2)CCO1 (centres undefined)	-4.57
NC(=O)CCC1CCCN(Cc2cnc(N3CCCCC3)nc2)C1 (centres undefined)	7.08
COC(=O)c1ccc(N(C(=O)c2ccncc2)C(C)C)c(C)c1	-1.62
Cc1ccccc1C(=O)NC[C@@H]1CCN(C(=O)c2cscn2)C[C@H]1O	1.22
O=S(=O)(Cc1nc(C2CC2)no1)c1cc(F)ccc1F	8.83
CCC(C)NC(=O)Nc1cccc(OCC#N)c1 (centres undefined)	-0.326
Cc1c(NC(=O)CN(C)S(C)(=O)=O)cccc1OC1CCCC1	-0.429
Cc1csc(C(C)(C)NCC(=O)N(C)Cc2ccc(C)o2)n1	-7.36
CC(=O)N[C@H]1CCO[C@@H](c2cccc(NC(=O)C(C)(C)C)c2)C1	7.76
Cc1ccsc1C(CNC(=O)c1cc(=O)c2ccccc2[nH]1)N(C)C (centres undefined)	13.7
CCCOc1ccc(Cl)cc1CNc1ncnc2oc(C)nc12	0.0102
COCC[C@]1(O)CCN(CC(=O)NCc2ccccn2)C[C@H]1C	9.06
